Assay outcomes: PubChem BioAssay, National Center for Advancing Translational Sciences (NCATS)
Pf growth 96h: inhibits malaria parasite growth, 96 h | actives 6.9% (n = 320,000) | P. falciparum luciferase reporter growth, 96 h | Potency, µM (series often up to 28.7 µM), inactives show at the top dose activity change, negative = inhibition, most hits filed as inhibitors; note: potency is the fitted concentration of half-maximal effect
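P. falciparum expressing integrated firefly luciferase, in erythrocytes at 2% hematocrit, 0.05% parasitemia, incubated with compounds 96 h at 37 C, 5% CO2. Growth inhibition read as loss of luminescence; two-generation exposure targets delayed-death apicoplast inhibitors.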
Pf growth 48h: inhibits P. falciparum growth in the first generation, 48 h | P. falciparum luciferase growth in erythrocytes, 48 h | Potency, µM (doses to about 28.7 µM), without a hit: top-dose activity change, negative = inhibition, usual class: inhibitors | actives 5.9% (n = 310,000) | AID 504832; note: potency is the fitted concentration of half-maximal effect
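Compounds are pin-transferred into medium, infected erythrocytes (2% hematocrit, 0.1% parasitemia final) are added, and plates sit one parasite generation at 37 C in 5% CO2. Detection reagent is then added and luminescence measured.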
MARV entry inh: inhibitors of Marburg virus binding or cell entry | Potency, µM (highest dose often 37.8 µM), for inactives: at the highest dose activity change, negative = inhibition, most hits filed as inhibitors | actives 1.8% (n = 300,000) | AID 540276 | Marburg virus pseudotyped entry inhibition, cell reporter; calls by dose curve; tested in HEK293 cells; note: potency is the fitted concentration of half-maximal effect
LASV entry inh: Lassa virus entry inhibition; Lassa virus pseudotype entry inhibition, cell reporter; Potency, µM (highest dose often 37.9 µM), for inactives: at the highest dose activity change, negative = inhibition, hits mostly inhibitors; actives 1.2% (n = 300,000); AID 540256; calls by dose curve; tested in HEK293 cells; note: potency is the fitted concentration of half-maximal effect; nearly all actives have a fitted effect of over 50% in size
HCV inh: inhibitors of hepatitis C virus infection. Huh7.5.1 HCVcc-Cre infection, luciferase reporter, 44 h. Potency, µM (titrated, usually from 41.8 µM), inactives show at the highest dose activity change, negative = inhibition, most hits filed as inhibitors. actives 3.4% (n = 340,000); note: potency is the fitted concentration of half-maximal effect
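Antiviral activity was scored by luciferase reporter output from cells infected with HCVcc-Cre (~0.5 moi) in presence of compound, 44 h infection period, cells seeded 1,000/well 4 h prior.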
HCMV antiviral: inhibitors of human cytomegalovirus; HFF cells, HCMV-luciferase reporter, 72 h; hits give low values; activity change, negative = inhibition, % at 57.5 µM; actives 4.5% (n = 410,000); in the data active = activity change below about -60%; inconclusive = no clear call, values can overlap the other calls; inactive = above about -39%
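Two-dose cell screen: HFF monolayers treated with compounds and infected with luciferase-expressing HCMV at 1 PFU/cell, 72 h at 37C, then lysed for luciferase measurement.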
* marks the source's active call; other numbers are inactive results; [ ] = remark or other dose. This is a sample that favours compounds with a hit; in the whole collection about 14% have one here. Unless noted, calls come from the whole dose curve; as a rule, active = well fitted inhibition curve with a large enough effect; inconclusive = small, poorly fitted or top-dose-only effect, or another doubt; inactive = no such curve, though single readings can be large or run the other way. % is set by controls: 0 for no effect and ±100 for the full control effect.

Screening Cc1ccc(NC(=O)C(CC(C)C)N2Cc3ccccc3C2=O)cc1F (stereo not drawn) returned LASV entry inh 12.6%[46.1 µM] and HCMV antiviral -4.6.
`COc1ccc(-c2cn(CCC(=O)O)c(=O)cn2)cc1` gave HCMV antiviral -13.0.
Cc1cccc(Nc2nc3c(S(=O)(=O)c4ccc(Br)cc4)nnn3c3ccsc23)c1C was read as LASV entry inh -24.5%[46.1 µM] and HCMV antiviral 24.6.
For COc1ccc(C(=O)CN(Cc2ccccc2)C2=NCCS2)cc1 the results were Pf growth 96h -17.2%, Pf growth 48h -0.5%, MARV entry inh inconclusive, LASV entry inh 19.4%, HCV inh -23.3% and HCMV antiviral -29.9.
For OC1c2cc(Br)ccc2N=C2CCCN21 (stereo not drawn) the results were Pf growth 96h 10.4µM*, Pf growth 48h 8.28µM*, HCV inh inconclusive and HCMV antiviral -99.8*.
`Cc1c(OCc2ccccc2)c(=O)ccn1Cc1ccc(F)cc1` gave Pf growth 96h 2.33µM*, Pf growth 48h inconclusive, MARV entry inh inconclusive, LASV entry inh -17.3%, HCV inh 1.78µM* and HCMV antiviral -24.7.
`CN1CCN(c2cc3c(nn2)Oc2ccccc2N3C)CC1` gave Pf growth 96h 29.8% and Pf growth 48h 69.6%.
CCN(CC)CCNc1cc(C)c(C#N)c2nc3ccccc3n12 was read as Pf growth 96h 28.8%, Pf growth 48h inconclusive, HCV inh -11.2% and HCMV antiviral -7.1.
Screening Cc1ccc(-c2nnn(CC(=O)N(Cc3ccccc3)C(C(=O)NC(C)(C)C)c3ccncc3)n2)o1 (stereo not drawn) returned Pf growth 96h 0.0%, Pf growth 48h inconclusive, MARV entry inh 0.7%, LASV entry inh 0.3%, HCV inh inconclusive and HCMV antiviral -18.0.
For CCN1C(=NCc2ccco2)N[C@@H](c2cccc(C(F)(F)F)c2)C(C(=O)OC)=C1C the results were Pf growth 96h 45.2%, Pf growth 48h inconclusive, HCV inh inconclusive and HCMV antiviral -10.9.
`Cc1cc(C(=O)COC(=O)c2ccccc2Br)c(C)n1CC1CCCO1` (stereo not drawn) gave Pf growth 96h 183.1%, Pf growth 48h 61.6%, MARV entry inh inconclusive, LASV entry inh inconclusive and HCV inh inconclusive.
C=CCc1cc(C(=O)N2CCCCC2)ccc1O was read as Pf growth 96h 17.1%, Pf growth 48h inconclusive, MARV entry inh -14.6%, LASV entry inh 16.5%, HCV inh -9.1% and HCMV antiviral -70.8*.
Cc1cc(C(=O)COC(=O)c2n[nH]c3ccccc23)c(C)n1CC1CCCO1 (stereo not drawn) was read as Pf growth 96h inactive, Pf growth 48h 334.9%, MARV entry inh 7.08µM*, LASV entry inh inconclusive, HCV inh inconclusive and HCMV antiviral 7.4.
Screening CCC1CN(C(=O)Nc2cccc(OC)c2)c2ccccc2O1 (stereo not drawn) returned LASV entry inh inconclusive and HCMV antiviral -1.5.
Screening S=C(NCc1ccccc1)NNc1nc2ccccc2[nH]1 returned Pf growth 96h inconclusive, Pf growth 48h inconclusive, MARV entry inh inconclusive, LASV entry inh inconclusive, HCV inh -2.5% and HCMV antiviral -70.1*.
For CCOC(=O)c1cnc2c(C)cc(Cl)cc2c1N1CCN(C)CC1 the results were Pf growth 96h inconclusive, MARV entry inh 4.3%, LASV entry inh 11.1%, HCV inh -23.3% and HCMV antiviral -62.0*.
Clc1ccccc1-c1nnc2sc(-c3ccc4c(c3)OCO4)nn12 was read as Pf growth 96h -19.2%, Pf growth 48h 11.7µM*, MARV entry inh inconclusive, LASV entry inh inconclusive, HCV inh -22.9% and HCMV antiviral 40.6.
For O=C(NCCc1nc2ccccc2[nH]1)c1cccc(Br)c1 the results were Pf growth 96h 7.5%, Pf growth 48h -7.9%, MARV entry inh 0.8%[46.1 µM], LASV entry inh 2.5%, HCV inh inconclusive and HCMV antiviral -70.0*.
COc1cccc(/C=N/NC(=S)Nc2cccnc2)c1 was read as Pf growth 96h -23.3%, Pf growth 48h 33.7%, MARV entry inh inconclusive, LASV entry inh 7.0%[46.1 µM], HCV inh inconclusive and HCMV antiviral -14.2.
For O=C(Cn1c(=O)n(-c2ccccc2)c(=O)c2sc3ccccc3c21)N1CCCC1 the results were MARV entry inh 4.3%[46.1 µM], LASV entry inh 5.1%[46.1 µM] and HCMV antiviral -18.9.
Screening Cc1ccc(NC=C(S(=O)(=O)c2ccccc2)S(=O)(=O)c2ccccc2)cc1 returned Pf growth 96h -28.5%, Pf growth 48h inconclusive, MARV entry inh inconclusive, LASV entry inh 1.0%, HCV inh 12.3% and HCMV antiviral 1.8.
`Cc1cc2c(NC(=O)Nc3ccccc3)cccc2nn1` gave Pf growth 96h 13.1µM*, Pf growth 48h inconclusive, MARV entry inh 1.5%[46.1 µM], LASV entry inh -0.8%[46.1 µM], HCV inh inconclusive and HCMV antiviral 44.2.
CCOc1ccc(Cl)cc1C1CC(=O)Nc2cc(OC)c(OC)c(OC)c21 (stereo not drawn) was read as MARV entry inh 19.6%[46.1 µM], LASV entry inh -1.7%[46.1 µM] and HCMV antiviral 20.5.
Screening O=CC1=C(c2ccccc2)Oc2ccccc2O1 returned Pf growth 96h inconclusive, Pf growth 48h 2.0%, MARV entry inh 7.94µM*, LASV entry inh inconclusive, HCV inh -20.0% and HCMV antiviral -94.3*.
Screening COc1ccc(COC(=O)c2ccc(Cl)c(S(=O)(=O)N3CC(C)OC(C)C3)c2)cc1 (stereo not drawn) returned Pf growth 96h 6.57µM*, Pf growth 48h 4.65µM*, MARV entry inh -17.4%, LASV entry inh inconclusive, HCV inh 14.1µM* and HCMV antiviral 0.2.
`COc1ccc(/C=N/Nc2nc(Nc3ccccc3)nc(N3CCCC3)n2)cc1` gave Pf growth 96h 0.0%, Pf growth 48h inconclusive, MARV entry inh 4.8%[46.1 µM], LASV entry inh 6.4%, HCV inh 10µM* and HCMV antiviral -0.1.
`CC1CCCCC1NC(=O)c1c(O)nc2ccccn2c1=O` (stereo not drawn) gave Pf growth 96h 5.22µM*, Pf growth 48h 5.22µM*, MARV entry inh 15.3%[46.1 µM], LASV entry inh 8.2%, HCV inh 15.0% and HCMV antiviral -35.2.
CCOC(=O)C(=NCC1CCCO1)NNc1cc(Cl)ccc1Cl (stereo not drawn) was read as Pf growth 96h 10.4µM*, Pf growth 48h inconclusive, MARV entry inh -8.3%[46.1 µM], LASV entry inh -8.5%, HCV inh inconclusive and HCMV antiviral 0.0.
CCCCCCOc1ccc(CN2CCN(C)CC2)cc1 was read as Pf growth 96h -4.2%, Pf growth 48h 75.4%, MARV entry inh inconclusive, LASV entry inh inconclusive, HCV inh 1.78µM* and HCMV antiviral -37.3.
CC(C)(C)C1CCC(OCC(O)CN2CCN(c3ccccn3)CC2)CC1 (stereo not drawn) was read as Pf growth 96h -22.3%, Pf growth 48h 3.7%, MARV entry inh inconclusive, LASV entry inh inconclusive, HCV inh -22.4% and HCMV antiviral -69.2*.
